# Experimental data: PubChem BioAssay AID488969 (Vanderbilt High Throughput Screening Facility, 2010)
# Whole data set: some 110,000 compounds, median “z-score” near -0.1, cut for the highest 2% near 2. Many of the other results were omitted from the sample, so the highest values are more common in it than they were. Active and inactive are the calls of the source.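 Rule for the calls: active = z-score in the third read window above 3 or below -3; inactive = the rest.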
# Target: Metabotropic glutamate receptor 8 (Rattus norvegicus) (UniProt P70579)
# Assay: mGluR8 Gi/Go-coupled signaling modulation – cell-based, rat, thallium flux, HTS, primary screen (AID 488969)
# Conditions: HEK293 rat mGluR8, GIRK (G protein-gated inwardly rectifying potassium channel) thallium flux, FluoZin2; at 10 µM; stronger effect = higher value; submaximal glutamate (EC20) added with thallium
# Sequence of Metabotropic glutamate receptor 8 (Rattus norvegicus) (P70579 whole entry, looked up): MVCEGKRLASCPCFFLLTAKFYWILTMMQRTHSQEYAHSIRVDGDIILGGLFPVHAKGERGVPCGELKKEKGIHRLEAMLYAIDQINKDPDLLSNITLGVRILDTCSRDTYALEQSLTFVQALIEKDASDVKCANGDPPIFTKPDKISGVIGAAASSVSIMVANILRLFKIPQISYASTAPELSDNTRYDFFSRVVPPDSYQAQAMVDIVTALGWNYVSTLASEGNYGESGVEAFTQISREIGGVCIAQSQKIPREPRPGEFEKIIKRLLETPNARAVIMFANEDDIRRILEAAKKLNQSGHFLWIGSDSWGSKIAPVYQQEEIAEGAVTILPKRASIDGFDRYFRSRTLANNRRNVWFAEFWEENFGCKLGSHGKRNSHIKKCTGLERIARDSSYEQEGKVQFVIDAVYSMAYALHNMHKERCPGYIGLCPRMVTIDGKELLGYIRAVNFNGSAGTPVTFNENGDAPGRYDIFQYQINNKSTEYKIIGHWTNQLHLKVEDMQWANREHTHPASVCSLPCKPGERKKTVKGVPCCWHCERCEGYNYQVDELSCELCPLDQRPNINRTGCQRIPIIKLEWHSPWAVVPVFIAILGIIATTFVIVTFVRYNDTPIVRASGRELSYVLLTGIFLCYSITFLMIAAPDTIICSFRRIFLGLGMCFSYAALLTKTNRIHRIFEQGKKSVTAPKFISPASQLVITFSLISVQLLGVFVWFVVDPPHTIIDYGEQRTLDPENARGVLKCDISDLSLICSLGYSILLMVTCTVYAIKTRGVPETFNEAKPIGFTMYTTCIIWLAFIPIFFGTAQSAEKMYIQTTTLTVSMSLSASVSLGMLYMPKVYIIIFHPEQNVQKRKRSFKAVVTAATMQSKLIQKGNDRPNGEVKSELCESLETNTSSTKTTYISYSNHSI
row,SMILES,z-score
1,O=C(Cn1nnc(-c2ccccc2NC(=O)c2ccccc2)n1)Nc1ccc2c(c1)OCCO2,0.418
2,Cc1cccc(OCC(O)Cn2c(=N)n(CCN3CCCCC3)c3ccccc32)c1 (stereo not drawn),5.06 (active)
3,OCCNc1nc(N2CCCC2)nc(N2CCCC2)n1,-0.968
4,O=C(NC(=S)N(CCc1ccccc1)CCc1ccccc1)c1ccco1,-1.87
5,CCOC(=O)C1CCN(C(=O)c2cccc(Cl)c2)CC1,0.0552
6,O=C(O)c1ccc2c(c1)ncn2C1CCCCCC1,0.321
7,O=C(NCCO)c1scc2c1OCCO2,0.107
8,CCC(=O)c1ccc(N2CCCCCC2)c(F)c1,-0.499
9,COC(=O)Nc1sc(C(=O)N(C)C)c(C)c1C(=O)OC,0.175
10,CCCC(=O)NC(=S)Nc1ccc(N2CCOCC2)c(Cl)c1,0.242
11,Cn1sc(NC(=O)c2ccc(Cl)cc2)nc1=O,0.266
12,C=C(C)CNC(=S)N/N=C/C1=CCC2CC1C2(C)C (stereo not drawn),0.611
13,CCOC(=O)c1cc2c(ccn2C)n1CC(=O)N(Cc1ccccc1)c1ccc(F)cc1,1.2
14,Cc1ccc2c(c1)N(C(=O)c1ccco1)C(C)(C)c1ssc(=S)c1-2,-0.788
15,COc1ccc(-n2nnc3c(SCC(=O)Nc4ccc5c(c4)OCCO5)ncnc32)cc1,0.658
16,CC1CCN(c2c([N+](=O)[O-])c(=O)n(-c3ccccc3)c3ccccc23)CC1,0.00884
17,O=S(=O)(c1ccc(Cl)c(F)c1)N1CCC(c2nc(-c3ccncc3)no2)CC1,8.06 (active)
18,CCCCN(CCCC)CC(O)CN(c1cc([N+](=O)[O-])ccc1OC)S(=O)(=O)c1ccccc1 (stereo not drawn),0.91
19,CC(=O)OCC(=O)Nc1ccc(N=Nc2ccccc2)cc1,0.277
20,Cc1ccc(/C=C/C(=O)c2ccccc(=O)c2O)cc1C,5.65 (active)
21,CCC(=O)Nc1nc2ccc(S(C)(=O)=O)cc2s1,0.244
22,O=[N+]([O-])c1ccc(O)c(/C=N/n2cnc3ccccc32)c1,-0.812
23,N#Cc1c(N)c(C(=O)c2ccccc2)n2c1CCCC2,-0.142

row,SMILES,z-score
1,Cc1cccc(N(C)C(=O)c2coc(=O)c3ccccc23)c1,-0.042
2,O=C(C1=C(O)/C(=C/c2ccc(O)cc2)CCC1)C(F)(F)F,0.181
3,CC(C)c1ccc2c(c1)C1(NN=C(c3ccccc3)S1)C(=O)N2 (stereo not drawn),0.979
4,C=CCn1cc(/C=N/NC(=O)COc2cccc3cccnc23)c2ccccc21,-0.515
5,COC(=O)c1cn(-c2ccc(Cl)cc2)c(=O)c2ccccc12,-0.29
6,Cn1c(=O)cc(OCCCC(=O)Nc2ccc3c(c2)OCCO3)c2ccccc21,-0.101
7,CN=c1scc(-c2cccs2)n1/N=C/c1ccccc1O,0.0374
8,CCOC(=O)c1c(C)[nH]c2c1cc(O)c1ccccc12,4.58 (active)
9,Cc1ccc(-c2cc(C(=O)Nc3cnn(C(C)C)c3)no2)cc1,0.74
10,CCCCCCC1CC(CSC(=N)N)OC1=O (stereo not drawn),0.116
11,O=C(COC(=O)c1ccc(-c2nnc(-c3ccccc3)o2)cc1)c1ccccc1,-0.145
12,CC(=O)Cc1nsc(NC(=O)c2cc(-c3ccc(Cl)c(Cl)c3)oc2C)n1,-0.22
13,N=c1oc2ccc3ccccc3c2cc1-c1nc(-c2ccccc2)cs1,3.16 (active)
14,COc1ccc(C(=O)NC(=O)N2CCCCC2)cc1,0.975
15,COc1ccccc1N1C(=O)CCC1(C#N)c1ccc(Br)cc1 (stereo not drawn),-0.14
16,NNc1nc2ccc(F)cc2s1,-0.467
17,O=C(Nc1cnc2ccccn2c1=O)c1ccc(Cl)cc1,-0.161
18,Cc1c(C(=O)Nc2ccccc2[N+](=O)[O-])csc1-c1ccccc1,-0.152
19,O=C(Nc1cccnc1)c1cccs1,-0.52
20,COc1cnc(-c2ccccc2)nc1Oc1cccc(C)c1C,-0.012
21,Cc1ccc(-c2nc3ccccc3o2)cc1NC(=S)NC(=O)c1cc2ccccc2o1,2.35
22,CCc1ccc(-c2ccc(C(=O)C(F)(F)F)[nH]2)cc1,-0.0177
23,C/C(=N\NC(=S)NCc1ccccc1)c1ccc(Cl)cc1,0.101

row,SMILES,z-score
1,N/C(=N\OC(=O)Cc1cccc2ccccc12)c1ccccn1,0.135
2,CCc1nnc(NS(=O)(=O)c2ccc(NC(=S)NC(=O)c3ccc(F)cc3)cc2)s1,0.102
3,Cc1c(Nc2nc3ccccc3nc2NS(=O)(=O)c2ccccc2)c(=O)n(-c2ccccc2)n1C,-0.716
4,O=C1NC(=Nc2cccc(Cl)c2)SC1Cc1cccc(Cl)c1Cl (stereo not drawn),-0.324
5,CC(=O)Nc1nc2ccc(-c3nc4ccccc4o3)cc2s1,2.69
6,Cn1c(/C=N/NC(=O)c2ccccc2)nc2ccccc21,0.298
7,CCOC(=O)Cn1c(=N)n(Cc2ccccc2F)c2ccccc21,3.72 (active)
8,NCCCCCc1nnc(SCc2ccc(Cl)cc2Cl)o1,2.74
9,C/C(=N\NC(=O)c1ccccc1)c1ccc(-n2ccnc2)cc1,2.25
10,CC(Oc1ccc(Cl)cc1Cl)C(=O)NCCN1CCOCC1 (stereo not drawn),0.00607
11,COc1cccc(OCC(O)CN2C(C)CCCC2C)c1 (stereo not drawn),0.438
12,CCOc1ccc2c(c1)c(N=NC(=N)N)c(O)n2C,-0.224
13,c1nc(N2CCC3(CC2)OCCO3)c2c3c(sc2n1)CCCC3,-1.04
14,COC(=O)c1nnn(CC(=O)Nc2cccc(Cl)c2C)c1C(=O)OC,-0.193
15,Cc1ccsc1/C=N/n1c(-c2ccccn2)n[nH]c1=S,-0.121
16,CC(Oc1ccc(Cl)cc1Cl)C(=O)N/N=C1\CCCc2ccccc21 (stereo not drawn),0.0705
17,O=c1c(-c2ccco2)[n+]([O-])c2ccccc2n1OCc1ccccn1,-0.153
18,O=C(NCC1CCCO1)C(c1cccs1)N(Cc1cccs1)C(=O)c1ccc(-c2ccccc2)[nH]1 (stereo not drawn),-0.486
19,CC1(C)CC(=O)C2=C(C1)N(Cc1ccco1)C(=O)C2(NC(=O)c1ccc(Cl)cc1Cl)C(F)(F)F (stereo not drawn),-0.289
20,Clc1ccc2c(c1)C(C1=NCCN1)c1ccccc1CS2 (stereo not drawn),0.865
21,O=C(Nc1ccc(C(=O)N2CCCCC2)cc1)c1ccc(Br)cc1,1.09
22,CCCn1nnc(NC(=O)c2ccc(F)cc2)n1,-0.08
23,CCCCNC(=S)N/N=C1\C(=O)c2cccc3cccc1c23,3.16 (active)

row,SMILES,z-score
1,COC(=O)c1ccc(Cl)c(NC(=O)CN2CCN(Cc3ccccc3)CC2)c1,-0.236
2,COC(=O)c1ccc(NS(=O)(=O)c2ccc(SC)cc2)cc1,5.24 (active)
3,c1ccc(Nc2nc(-c3ccccn3)cs2)cc1,-0.545
4,CCOC(=O)/C(C#N)=C/NC(=O)NC(C)(C)C,0.141
5,O=C(CN1C(=O)c2ccccc2C1=O)Nc1ccc2c(c1)OCO2,-0.335
6,O=C(NCc1ccco1)c1ccccc1F,0.717
7,CCCC(=O)Nc1nnc(SCC)s1,0.0928
8,CC(C)CC(C(=O)O)N(Cc1ccccc1)Cc1ccccc1 (stereo not drawn),-0.132
9,COc1cccc(C(=O)CN2CCN(S(=O)(=O)c3ccc(Br)cc3)CC2)c1,-0.472
10,S=C(NCCc1ccccc1)N1CCN(Cc2ccccc2)CC1,-0.499
11,CN1CCC(N(C)C(=S)Nc2ccc(SC(F)F)cc2)CC1,-0.0288
12,Cc1cc(C)n(-c2nnc(C)n2NC(=O)c2cccc(Cl)c2)n1,0.0281
13,CCn1nnc(NC(=O)COc2cc(C)ccc2C(C)C)n1,-0.0287
14,Cc1ccc(C(=O)Nc2cnc3ccccn3c2=O)cc1,4.27 (active)
15,Cn1c(=NCC(O)COc2ccccc2)sc2ccccc21 (stereo not drawn),2.27
16,Cc1nc2ccccc2n1CCc1nc2c3ccccc3nc(=S)n2[nH]1,-0.257
17,CCOC(=O)C1[C@H]2C(=O)N(CCCOC)C[C@]23C=C[C@H]1O3 (stereo partly drawn),-0.0146
18,CC(=O)Nc1c(-c2ccc(F)cc2)nc2ccccn12,2.25
19,CCC(=O)NC(=S)Nc1cccc(NC(=O)c2ccc(Cl)cc2Cl)c1,0.179
20,CCOC(=O)CSc1nnc2cc(C)c3ccccc3n12,-1.09
21,Cc1cccc(C(=O)Nc2ccc(NC(=O)Cc3ccc(Cl)cc3)cc2)c1,-0.0593
22,COc1ccccc1N1CCN(S(=O)(=O)c2ccccc2F)CC1,-0.52
23,O=C1c2ccccc2NC(c2ccc(-c3cccc(Cl)c3)o2)N1O (stereo not drawn),2.57

row,SMILES,z-score
1,O=C(NCC(c1cccs1)N1CCOCC1)c1ccccc1NS(=O)(=O)c1ccc(Cl)cc1 (stereo not drawn),-0.359
2,O=C(Nc1ccc2c(c1)OCO2)C1CC(c2ccc(Cl)cc2)=NO1 (stereo not drawn),-0.0412
3,CCOc1cc2[nH]c(=S)n(CCCN(CC)CC)c(=O)c2cc1OCC,-0.475
4,O=C(NC(=S)N1CCN(c2ccc(Cl)cc2[N+](=O)[O-])CC1)c1cccs1,9.46 (active)
5,Cc1cc(C)cc(OCC(=O)N2N=C(C(F)(F)F)CC2(O)C(C)(C)C)c1 (stereo not drawn),4.9 (active)
6,Cc1cccc(C(C)(C)C)c1OCCCCN1CCCC1,2.48
7,Cc1ccccc1CSCc1nc2ccccc2[nH]1,-0.127
8,CC(C)n1c2ccccc2c2cc([N+](=O)[O-])ccc21,-0.11
9,CCCn1nnnc1NC(=O)c1cccs1,0.876
10,O=C(NC(=Nc1ccccc1)N1CCOCC1)Nc1ccccc1,2.94
11,CCOc1ccccc1NC(=O)c1ccc(F)c(S(=O)(=O)N2CCC3(CC2)OCCO3)c1,2.77
12,COC(=O)c1c(NC(=O)CN(c2ccccc2)S(C)(=O)=O)sc2c1CCCC2,0.77
13,Cc1cc(C)cc(N(CC(=O)O)S(=O)(=O)c2c(C)noc2C)c1,-0.132
14,COC(=O)C(NNc1ccccc1)(NC(=O)c1cccc(F)c1)C(F)(F)F (stereo not drawn),-0.19
15,Cc1ccc(C(=O)C(C(=O)/C=C/c2ccccc2)=C2SCCCS2)cc1,0.0319
16,CCNc1nnc(-c2ccncc2)s1,-0.233
17,CCOC(=O)C1CCN(c2c(Nc3ccc4c(c3)OCCO4)c(=O)c2=O)CC1,-0.277
18,CCOC(=O)c1c(C)[nH]c(C2=NNC(=Nc3ccccc3OC)SC2)c1C,-0.32
19,COC(=O)c1sc(NC(=O)/C=C/c2ccc(C)o2)nc1C,-0.15
20,CCN(CC)S(=O)(=O)c1cccc(C(=O)NC(C(=O)NC2=NCCS2)C(C)C)c1 (stereo not drawn),0.126
21,Cc1cc(C)c(S(=O)(=O)c2ccccc2)c(OC(=O)c2c(Cl)cccc2Cl)n1,-0.286
